Rab9 promoter act = activators of Rab9 promoter | Huh7 Rab9 promoter-luciferase reporter, luminescence, 24 h | Potency, µM (doses to about 9.22 µM), for inactives: at the highest dose activation, negative = inhibition, hits mostly activators | 320,000 tested, 2.8% active | AID 485297; also: % of control where 0% means no effect; nearly all actives have a fitted effect of over 60% in size
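Cell-based reporter: Huh7 stable for Rab9 promoter-driven luciferase, plated in reduced-serum medium with 10% FBS at 1500 cells/well, compound-treated 24 h at 37 °C, luminescence read after 10 min reagent.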
NPC1 promoter act = NPC1 promoter activation. Huh7 NPC1 promoter luciferase reporter, 24 h. Potency, µM (top dose mostly 9.22 µM), inactives show top-dose activation, usual class: activators. 320,000 tested, 2.4% active; also: % of control where 0% means no effect; nearly all actives have a fitted effect of over 60% in size
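Luminescence read-out of NPC1 promoter-driven luciferase in stably transfected Huh7 cells; compounds delivered in DMSO and left 24 h at 37C, 5% CO2, qHTS titration format.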
KinaseGlo FLuc = Kinase-Glo luciferase inhibition (counter-screen). 200,000 tested, 0.28% active. Potency, µM (titrated, usually from 38.3 µM), without a hit: at the highest dose activity change, negative = inhibition, most hits filed as inhibitors. Kinase-Glo luciferase, ATP luminescence, 8 min. Q27757; also: % is scaled to controls: 0 for no effect and ±100 for the full control effect; nearly all actives have a fitted effect of over 60% in size
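Recombinant Kinase-Glo luciferase, 10 uM ATP (linear range), luciferin; imidazole pH 7.2 / KCl / MgCl2 / Tween / BSA buffer; 8 min RT; luminescence.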
FLuc counter = firefly luciferase modulation, counter-screen for miR-21 project | 360,000 tested, 6.9% active | AID 588342 | purified FLuc, Km substrates, luminescence inhibition | P08659 | Potency, µM (highest dose often 57.5 µM), without a hit: at the highest dose activity change, negative = inhibition, actives largely listed as inhibitors;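 also: plate controls were vehicle for no effect and reference inhibitor for full effect; nearly all actives have a fitted effect of over 55% in size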
Target sequence (P08659 whole entry, looked up): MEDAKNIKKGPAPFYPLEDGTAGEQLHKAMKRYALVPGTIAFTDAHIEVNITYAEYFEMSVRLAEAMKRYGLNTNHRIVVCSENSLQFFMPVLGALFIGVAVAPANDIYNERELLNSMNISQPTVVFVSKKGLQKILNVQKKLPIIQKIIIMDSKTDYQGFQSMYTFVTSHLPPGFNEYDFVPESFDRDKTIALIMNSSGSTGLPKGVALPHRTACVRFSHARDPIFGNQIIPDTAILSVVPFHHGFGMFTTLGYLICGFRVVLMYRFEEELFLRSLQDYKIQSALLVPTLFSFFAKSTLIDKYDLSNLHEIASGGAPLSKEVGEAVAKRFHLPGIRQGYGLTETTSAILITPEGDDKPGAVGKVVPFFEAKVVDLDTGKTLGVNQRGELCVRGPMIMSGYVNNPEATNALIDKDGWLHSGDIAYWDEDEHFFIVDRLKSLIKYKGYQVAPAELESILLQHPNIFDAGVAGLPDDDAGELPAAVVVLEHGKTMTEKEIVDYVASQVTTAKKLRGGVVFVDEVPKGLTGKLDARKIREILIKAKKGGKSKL
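Biochemical qHTS of compounds, final roughly 60 µM downward over six points, against 10 nM purified firefly luciferase using Km concentrations of substrates (10 uM D-luciferin, 10 uM ATP) in Tris acetate pH 7.5 buffer; luminescence output.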
SMN2 splice up = SMN2 splice variant enhancement; Potency, µM (top dose mostly 46.1 µM), for inactives: at the highest dose activity change, positive = activation, most hits filed as activators; AID 1458; 210,000 tested, 2.8% active; HEK293 SMN2-luciferase splicing reporter, luminescence, 30-36 h; also: % of control where 0% means no effect; nearly all actives have a fitted effect of over 55% in size
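qHTS luciferase splicing reporter: luminescence rises when SMN2 exon 7 is included in transfected HEK293 cells. Compound exposure lasted 30-36 h at 37C, with 4.5 mM final sodium butyrate as control, followed by a ONE-Glo read.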
The depositor's hits bear a star; ? = inconclusive; nt = no result shown; [ ] = another dose, or the depositor's remark. Rows were chosen to be rich in hits. Some 7.3% of all compounds tested hit in one or more screens of this group. Calls follow the shape of the dose curve; as a rule, active = well fitted curve in the direction sought with a large enough effect; inconclusive = small, poorly fitted or top-dose-only effect, or another doubt; inactive = no such curve, though single readings can be large; an effect the other way counts as inactive or inconclusive. Potency is read from the fitted curve at half-maximal effect.

SMILES	Rab9 promoter act	NPC1 promoter act	KinaseGlo FLuc	FLuc counter	SMN2 splice up
CCn1ncc(/C=N/NC(=O)c2ccc3c(c2)OCO3)c1C	6.8%	-10.2%	-10.7%	16.9µM*	17.0%
O=C(CSc1nnc(SCc2ccccc2)s1)N/N=C/c1c(Cl)cccc1Cl	-1.0%	6.9%	0.7%	?	-4.7%
Cn1cc(C(=O)NCc2ccccc2)c(=O)c2cc(S(=O)(=O)N3CCCCCC3)ccc21	nt	nt	nt	-7.7%	nt
c1ccn2cc(CSC3=NCCS3)nc2c1	?	?	-8.6%	19µM*	?
CCOC(=O)c1cccc(NC(=O)C(C)n2nc(C)c3c(C)n(-c4ccccc4)nc3c2=O)c1 (stereo not drawn)	nt	nt	nt	-16.4%	nt
CCOc1ccc(OCc2ccc(C(=O)N3CCCC3)o2)cc1	5.2%	?	1.4%	?	7.1%
COc1ccc(C2OC3=C(Nc4cc(C)c(C)cc4N3)C2=O)cc1 (stereo not drawn)	2.82µM*	3.55µM*	nt	?	nt
CCOc1ccc(CCNC(=O)c2ccc(Nc3nc4ccccc4n4nnnc34)cc2)cc1OCC	nt	nt	nt	-5.3%	3.4%
Cc1sc(NC(=O)C2C3CCC(O3)C2C(=O)O)nc1-c1ccc(CC(C)C)cc1 (stereo not drawn)	20.2%	6.8%	0.0%	15.1µM*	20.5%
COCCn1c(=O)[nH]c2cc(C(=O)Nc3cc(OC)c(OC)c(OC)c3)ccc2c1=O	3.1%	-2.8%	nt	-0.4%	nt
COc1ccc(C(=O)NNC(=O)c2ccccn2)cc1	0.316µM*	0.316µM*	0.631µM*	0.0849µM*	2.51µM*
O=C(N/N=C/c1c[nH]c2ccccc12)c1cc(-c2ccc3ccccc3c2)n[nH]1	-4.0%	-11.5%	5.8%	9.53µM*	-28.3%
COc1ccccc1/C=C/C(=O)c1ccc(NC(C)=O)cc1	-0.5%	7.9%	-1.7%	15.1µM*	nt
COc1ccc(CCNC(=O)c2cc(S(=O)(=O)N3CCCC(C)C3)cn2C)cc1OC (stereo not drawn)	nt	nt	nt	3.9%	nt
COc1ccc(N=CC2=C(O)CC(C)(C)CC2=O)cc1	10.6%	-2.2%	-6.9%	19µM*	-11.6%
CCOC(=O)c1ccccc1NC(=O)N1CCC(CN2CCOCC2)CC1	nt	nt	nt	-3.5%	nt
Cc1cc2c(cc1S(=O)(=O)N(CCO)Cc1ccccc1)OCC(=O)N2	nt	nt	nt	5.7%	nt
COC(=O)CCCCCn1c(-c2ccccc2)cn2c3c(=O)n(C)c(=O)n(C)c3nc12	nt	nt	nt	-2.6%	11.0%
CC1N=C2c3ccccc3N=C(SCC(=O)NCCc3ccccc3)N2C1=O (stereo not drawn)	nt	nt	nt	-1.1%	nt
Cc1c(Cl)cccc1Nc1nn2c(=O)c3ccc(C(=O)NCCC4=CCCCC4)cc3nc2s1	nt	nt	nt	-6.7%	nt
CC(NC(=O)c1ccc(Nc2nc3ccccc3n3nnnc23)cc1)c1ccccc1 (stereo not drawn)	nt	nt	nt	-1.6%	17.6%
Cc1ccc(C(=O)NC(=S)Nc2ccc3c(c2)OCCO3)c(C)c1	?	?	0.2%	9.53µM*	14.8%
CCCCc1c(C)c2ccc(OCC(C)=O)cc2oc1=O	2.82µM*	3.16µM*	-20.8%	19µM*	15.8µM*
O=C(O)COc1ccccc1/C=N/NC(=O)c1cc2ccccc2cc1O	2.9%	-4.8%	nt	7.57µM*	nt
O=C(Nc1ccc2sccc2c1)c1cccc(N2C(=O)CCC2=O)c1	3.98µM*	?	-0.3%	8.49µM*	18.6%
SMILES	Rab9 promoter act	NPC1 promoter act	KinaseGlo FLuc	FLuc counter	SMN2 splice up
COC(=O)[C@H](CCCN=C(N)N)NC(=O)CCCc1c(-c2ccccc2)[nH]c2c(F)cc(F)cc12	nt	nt	2.0%[39.9 µM]	nt	nt
CCOc1ccc2nc(N3CCCC(C(=O)NC4CCCC4)C3)sc2c1 (stereo not drawn)	?	?	nt	3.01µM*	nt
Cn1c(=O)c2c(ncn2CN2CCN(Cn3cnc4c3c(=O)n(C)c(=O)n4C)CC2)n(C)c1=O	nt	nt	-3.3%[7.66 µM]	nt	-0.1%[9.22 µM]
O=C(Nc1ccccc1)c1cc2n(n1)C(C(F)(F)F)CC(C1CC1)N2 (stereo not drawn)	1.78µM*	2.82µM*	-4.7%	-17.1%	nt
CCOc1ccc2nc(N3CCCC(C(=O)NCCCN4CCOCC4)C3)sc2c1 (stereo not drawn)	29.6%	21.5%	1.7%	13.5µM*	12.6µM*
CCC(C)NC(=O)c1cccc(NC(=O)c2nsc3ccccc23)c1 (stereo not drawn)	nt	nt	nt	6.01µM*	nt
Cc1cc(C)nc(Nc2nc3ccccc3o2)n1	18.3%	22.6%	nt	-9.6%	nt
Cc1ccc2nc(-c3ccc(S(=O)(=O)N4CCOCC4)cc3)cn2c1	15.5%	1.6%	1.9%	-9.9%	4.6%
Nc1cccc(-c2nc3ccc(C(=O)c4ccccc4)cc3[nH]2)c1	23.7%	18.2%	nt	0.757µM*	nt
CC(C)c1ccc2oc(-c3cc(N)ccc3O)nc2c1	?	0.891µM*	-11.1%	0.151µM*	24.5%
CCOc1ccc(Nc2ncnc3c2nc2n3CCCC2)cc1	nt	nt	nt	15.1µM*	nt
Fc1ccccc1-c1nc(-c2ccc(Br)o2)no1	?	0.501µM*	nt	0.849µM*	nt
COc1cc(/C=N/NC(=S)Nc2cccc(C(=O)O)c2)ccc1O	?	?	-0.6%	4.26µM*	9.7%
COc1ccc(NC(=O)Nc2ccccc2F)cc1Cl	1.41µM*	1.78µM*	-8.1%	?	10µM*
COc1ccc(NC(=O)C(=O)NCCc2csc(-c3ccc(Cl)cc3)n2)cc1OC	nt	nt	nt	-1.8%	nt
O=C(Nc1cccc2cccnc12)c1cccnc1	-6.2%	0.3%	-1.8%	-4.1%	18.6%
Cc1nc2nc(-c3ccc(Cl)cc3)cn2nc1C	0.355µM*	?	?	1.07µM*	0.708µM*
Cc1ccc2c(c1)c1c(c(=O)n(Cc3ccccc3)c(=O)n1CC(=O)Nc1ccccc1F)n2C	nt	nt	nt	-0.9%	nt
Cc1ccc(C2/C(=C(\O)c3cnn(-c4ccccc4)c3C)C(=O)C(=O)N2CCN(C)C)o1 (stereo not drawn)	?	?	0.2%	-13.4%	-22.7%
CCOC(=O)C1CCCN(C(=O)c2nn(-c3ccc(OC)cc3)c(=O)c3c2c2ccccc2n3C)C1 (stereo not drawn)	nt	nt	nt	-0.4%	3.5%
O=C1CNC(=S)N1c1nc(-c2ccccc2)cs1	2.82µM*	2.82µM*	2.3%	2.69µM*	11.2µM*
CCOC(=O)c1c(S(=O)(=O)N2CCC(C(=O)N3CCN(c4cc(C)ccc4C)CC3)CC2)c(C)n(C)c1C	nt	nt	nt	-8.5%	nt
CCN(C(=O)c1cc2c(Cl)nc3ccc(C)cc3c2s1)c1cc(OC)ccc1OC	nt	nt	nt	1.4%	-21.9%
CCOC(=O)c1c(C)[nH]c(C(=O)OCCOc2ccccc2C)c1C	3.98µM*	3.98µM*	6.2%	3.38µM*	3.55µM*
COc1ccccc1NC(CC(=O)c1ccccc1)C(=O)OCC(=O)c1ccc(C)c(C)c1 (stereo not drawn)	18.8%	15.7%	1.6%	3.01µM*	8.91µM*
Cc1cc(NS(=O)(=O)c2ccc(NC(=O)COc3cc(C)c(Br)cc3C(C)C)cc2)no1	nt	nt	nt	?	-5.3%
Fc1ccc(NCc2ccccc2-c2nnc(-c3ccccc3Cl)o2)cc1	nt	nt	nt	6.01µM*	6.0%
CCc1ccc(S(=O)(=O)c2nnn3c2nc(Nc2ccc(C)c(Cl)c2)c2sccc23)cc1	nt	nt	nt	5.0%	nt
